Screening data from PubChem.
Rows were chosen to be rich in hits. Some 5.9% of all compounds tested hit in one or more screens of this group.
ATXN2 expr inh = inhibitors of ATXN2 expression; Potency, µM (top dose mostly 57 µM), without a hit: at the highest dose activity change, negative = inhibition, most hits filed as inhibitors; AID 1745845; HEK-293 ATXN2-luciferase reporter, luminescence, 24 h; 360,000 compounds, 0.72% hits; note: % is set by controls: 0 for no effect and ±100 for the full control effect; nearly all actives have a fitted effect of over 55% in size
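qHTS (up to 57 uM final) was run with 24 h compound exposure of reporter cells at 37 °C. Each well was multiplexed: SteadyGlo luminescence measured ATXN2-luciferase expression after a fluorogenic Gly-Phe-AFC viability readout (25 uM final).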
TGFb SMAD3 inh = blocks TGF-b signaling | 410,000 compounds, 1.2% hits | Potency, µM (top dose mostly 46.1 µM), for inactives: at the top dose activity, negative = inhibition, usual class: inhibitors | AID 588855 | HepG2 CAGA-GFP TGF-b/SMAD3 reporter, GFP fluorescence, 18 h; TGF-beta stimulated, 500 pg/mL final; note: % is set by controls: 0 for no effect and ±100 for the full control effect; nearly all actives have a fitted effect of over 65% in size
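Read-out: total well GFP (ex488/em500-530) summed from mean per-cell fluorescence. Cells: HEPG2 CAGA-GFP, 1% FBS DMEM, 18 h at 37 degrees C with 500 pg/mL final TGF-beta. Unstimulated wells served as the full-inhibition control; stimulated DMSO wells = 0%.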
ATXN viability = cell viability loss in ATXN counter-screen. S2 cells (HEK-293 line with an ATXN2-luciferase reporter) viability, CellTiter-Fluor protease fluorescence, 24 h. Potency, µM (titrated, usually from 56.7 µM), hits mostly cytotoxic. 400,000 compounds, 0.49% hits; note: nearly all actives have a fitted effect of over 40% in size
HepG2 tox = kills HepG2 cells in TGF-b inhibitor counter-screen; Potency, µM (top dose mostly 46.1 µM), for inactives: top-dose activity change, negative = cytotoxicity, actives largely listed as cytotoxic; HepG2 CAGA-GFP viability, ATP luminescence, 18 h; AID 588856; 410,000 compounds, 0.76% hits
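CellTiter-Glo luminescence gave cytotoxicity after 18 hours at 37 degrees C. The cells were HepG2 CAGA-GFP in 1% FBS DMEM, stimulated with 500 pg/mL TGF-beta after compound addition. %Activity was normalised to no-cell wells (complete cell-killing) and DMSO (no toxicity), and curves were fitted and classified.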
KB-V1 MDR tox = KB-V1 MDR subline cytotoxicity. KB-V1 MDR cells viability, CellTiter-Glo, 72 h. Potency, µM (series often up to 46.1 µM), actives largely listed as cytotoxic. 400,000 compounds, 3.4% hits; note: % is set by controls: 0 for no effect and ±100 for the full control effect; nearly all actives have a fitted effect of over 60% in size
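Cells of the MDR subline KB-V1 are plated, dosed with compound at multiple concentrations, and incubated 72 h at 37 degrees C; CellTiter-Glo is then added and luminescence read after 10 min.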
KB-3-1 tox = KB-3-1 parental cell cytotoxicity. KB-3-1 viability, CellTiter-Glo ATP luminescence, 72 h. Potency, µM (top dose mostly 46.1 µM), hits mostly cytotoxic. 400,000 compounds, 1.4% hits; note: % is set by controls: 0 for no effect and ±100 for the full control effect; nearly all actives have a fitted effect of over 60% in size
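Cytotoxicity measured as CellTiter-Glo luminescence after 72 h at 37 C. Compound titrations were pinned onto drug-naive KB-3-1 parental adenocarcinoma cells grown in DMEM with 10% FBS, and normalized data fitted to concentration-response curves.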
* marks the source's active call; other numbers are inactive results; i = inactive; ? = inconclusive; . = not tested or not shown. Calls come from the whole dose curve; as a rule, active = well fitted curve in the direction sought with a large enough effect; inconclusive = small, poorly fitted or top-dose-only effect, or another doubt; inactive = no such curve, though single readings can be large; an effect the other way counts as inactive or inconclusive. Potency is the fitted concentration of half-maximal effect.

SMILES	ATXN2 expr inh	TGFb SMAD3 inh	ATXN viability	HepG2 tox	KB-V1 MDR tox	KB-3-1 tox
COc1ccc(NC(=O)Cc2coc3cc(C)ccc23)cc1S(=O)(=O)N1CCOCC1	17%	?	i	-4%	18µM*	i
Cc1ccccc1OCCn1cc(C=O)c2ccccc21	-6%	?	i	-34%	16µM*	?
CCN(CC)c1c2c(c(C#N)c3nc4ccccc4n13)CCC2	-8%	10%	i	-32%	3.7µM*	i
COc1ccc(C(=O)NCCn2cc(SCC(=O)Nc3cc(C)on3)c3ccccc32)cc1OC	0%	-1%	i	4%	i	i
COc1ccc(C(=O)/C=C2\C(=O)Nc3ccc(Br)cc32)cc1	?	?	?	-43%	?	?
COc1ccc(/C=C/c2nc(C#N)c(N3CCN(c4ccccc4)CC3)o2)cc1OC	.	?	.	-46%	.	.
O=[N+]([O-])c1ccc(/C=[N+](\[O-])[C@@H]2CCCC[C@@H]2/[N+]([O-])=C/c2ccc([N+](=O)[O-])o2)o1	?	7.1µM*	.	-53%	21µM*	?
O=C1CCc2cc(-c3csc(-c4ccc(O)cc4)n3)ccc2N1	.	-18%	.	-43%	i	i
COc1cccc(-c2nc(-c3ccccn3)no2)c1	?	6%	i	10µM*	?	?
COc1ccc(Cc2nn3c(-c4ccccc4OC)nnc3s2)cc1	5%	-10%	i	-9%	?	i
Cc1ccc2c(c1)c1c(n2CC(O)CNC2CCCC2)CCCC1 (centres undefined)	.	?	25µM*	-101%	21µM*	?
CCOc1ccc(CCNC(=O)CSc2nnnn2C)cc1OCC	-5%	2%	i	0%	i	i
COc1cccc(OC)c1C(=O)N1CCN(Cc2ccccc2C(F)(F)F)CC1	-18%	-29%	i	2%	i	i
CS(=O)(=O)N(Cc1ccccc1)c1ccc(C(=O)Nc2cccc(Cl)c2)cc1	0%	16µM*	.	11µM*	i	i
Cc1ccc(Cc2cnc(NC(=O)c3ccco3)s2)cc1	11%	?	i	-47%	18µM*	i
COc1ccccc1NC(=O)CC1Sc2ccc(C(F)(F)F)cc2NC1=O (centres undefined)	7%	?	i	-34%	i	i
CCOc1cc(CNCCc2ccc(S(N)(=O)=O)cc2)cc(Cl)c1OCc1ccccc1	20µM*	?	.	-110%	?	i
Cc1ccc([N+](=O)[O-])c(OCCN2CCC(Cc3ccccc3)CC2)c1	-27%	3%	i	3%	21µM*	?
O=C(CN1CCN(S(=O)(=O)c2cccc(Br)c2)CC1)NCCc1cccs1	-5%	-30%	i	-5%	i	?
CCN(CC(=O)NC(C)C)C(=O)C(CCSC)NC(=O)c1ccccc1OC (centres undefined)	-22%	-1%	i	0%	i	i
COc1ccc(Br)cc1C(=O)NC(=S)Nc1ccc(CN2CCOCC2)cc1	25µM*	-8%	i	-17%	i	i
CN(NC(=O)c1cccc(Cl)c1)c1nc(-c2ccccc2)nnc1C(F)(F)F	-23%	?	i	5%	?	23µM*
COc1ccccc1C(=O)NCCn1cc(SCC(=O)Nc2cc(C)on2)c2ccccc21	-16%	-8%	i	-15%	8.2µM*	i
CCCCCOc1ccc(C2SC(=O)NC2=O)cc1OCC (centres undefined)	14%	.	i	.	.	.
Cc1ccccc1N(C(=O)Cc1c[nH]c2ccccc12)C(C(=O)NC1CCCCC1)c1ccco1 (centres undefined)	-27%	-6%	i	-30%	?	i
SMILES	ATXN2 expr inh	TGFb SMAD3 inh	ATXN viability	HepG2 tox	KB-V1 MDR tox	KB-3-1 tox
COc1ccc(NC(=O)CC2Oc3ccc(C)cc3NC2=O)cc1Cl (centres undefined)	.	0%	.	-24%	.	.
C(=C\c1ccccn1)/c1ccccc1	.	?	.	-32%	i	?
COc1ccc(NC(=O)CSc2nc3ccccc3c(=O)n2CCC(=O)N2CCCCC2)cc1	-10%	-7%	i	-18%	?	i
COc1ccccc1OCCCn1cc(C#N)c2ccccc21	-10%	19%	i	-14%	5.2µM*	12µM*
CC(=O)N(CCC(c1ccccc1)c1ccco1)Cc1cccs1 (centres undefined)	-12%	0%	i	0%	21µM*	?
O=C(c1ccccc1)C1CN(Cc2ccccc2)CCC1(O)c1ccccc1 (centres undefined)	2%	?	i	-23%	i	i
N=c1n(CCN2CCCCC2)c2ccccc2n1CC(O)c1ccc(Cl)c(Cl)c1 (centres undefined)	25µM*	?	?	11µM*	21µM*	?
Cc1cc(NC(c2ccc(Cl)cc2)c2ccc3cccnc3c2O)no1 (centres undefined)	3.2µM*	?	?	-10%	?	?
CN(C)c1ccc(N=Nc2ccccc2C(=O)OCC(=O)N2CCCCCC2)cc1	50%	?	?	-8%	3.3µM*	?
O=C(Nc1cccc(O)c1)c1ccc([N+](=O)[O-])cc1Cl	53%	1%	i	1%	i	?
Cc1c(C(=O)NCCC#N)sc(=O)n1Cc1ccc(F)cc1	6%	-6%	i	-1%	i	i
COc1cc(OC)cc(-c2c(-c3ccc(F)cc3)c3cc(-c4ccc5[nH]ccc5c4)ccc3n2C)c1	-21%	-15%	i	-38%	21µM*	i
CCCc1nnc(NC(=O)c2ccc(S(=O)(=O)N(C)c3ccccc3OC)cc2)s1	-8%	1%	i	-5%	15µM*	i
Cc1nn(Cc2ccc(Cl)cc2)c(C)c1NC(=O)C(c1ccccc1)c1ccccc1	11%	?	i	6%	12µM*	i
COc1cccc(NC2=C(NCCO)C(=O)c3ccccc3C2=O)c1	-29%	3%	i	-7%	i	i
O=C1C=CC(=O)N1Cc1ccncc1	-9%	-1%	?	5%	i	i
CS(=O)(=O)N1CCC(n2c(C(F)(F)F)nc3cccnc32)CC1	10%	-2%	i	0%	i	i
NNc1nc(-c2ccccc2)cc(-c2ccccc2)n1	?	-2%	?	-31%	i	?
Cc1nc(-c2ccc(OCC(C)C)c(C#N)c2)sc1C(=O)O	?	.	i	.	.	.
